Measured values: PubChem BioAssay (NCI)
Compounds without any hit were thinned out: in the full panel of roughly 83,000, 20% have a hit.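 Cells were grown in 96-well plates and exposed to the test compound at a single concentration for 48 hours; results are reported as percent growth, with values below 10 considered active.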 Calls of active or inactive are those of the source.

tested on: HCC-2998 colon; test: NCI-60 one-dose screen, 48 h (100 = growth as untreated, 0 = no growth, -100 = all killed); conditions: 10 µM unless noted

SMILES | growth
CC1(C)CC[C@]23CC[C@]4(C)[C@H](CC[C@@H]5[C@@]6(C)C/C(=C/O)C(=O)C(C)(C)[C@@H]6CC[C@]54C)[C@H]2[C@H]1OC3 | 110% (inactive)
COC(=O)c1nc(-c2ccccc2)oc1S(=O)(=O)N1CCCC(C)C1 (centres undefined) | 104% (inactive)
Cc1ccc2c(/C=C/C(=O)c3cc(CN4CCOCC4)c(O)c4nc(C)ccc34)cc(CN3CCOCC3)c(O)c2n1 | 22.7% (inactive)
CCN1C(=O)N(CC)C2C1NN=c1s/c(=C\c3ccc(OC)cc3)c(=O)n12 (centres undefined) | 15.4% (inactive)
COc1ccc(C/C(C)=C(\c2ccc(Cl)cc2)c2ccc(OCCN3CCCC3)cc2)cc1 | 75.6% (inactive)
CCN(CC)CCOc1ccc(Nc2ncc3cc(-c4c(Cl)cccc4Cl)c(=O)n(CCOC)c3n2)cc1 | 9.52% (active)
O=C(O)c1cn(C2CC2)c2cc(N3CCN(C(=O)N4CCOCC4)CC3)c(F)cc2c1=O | 107% (inactive)
Clc1ccc(-c2nc(C(Cl)Cl)nc3cc(-c4ccccc4)nn23)cc1 | -53.7% (active)
c1cc(OCCN2CCCCCC2)ccc1CNc1ccc2nc(CCC3CCCCC3)[nH]c2c1 | -4.87% (active)
CN(C)CCCC1(c2ccc(F)cc2)OCc2cc(-c3csc4ccccc34)ccc21 (centres undefined) | -82.9% (active)
C(=C(\C1=NCCN1)n1ccc2ccccc21)/c1ccccc1 | 103% (inactive)
COc1ccc(C/C(C)=C(\c2ccc(Cl)cc2)c2ccc(OCCCN(C)C)cc2)cc1 | 47.1% (inactive)
Cc1ccc(S(=O)(=O)c2nc(-c3ccccc3)oc2SCC(N)=O)cc1 | 105% (inactive)
CCCCn1c(NC(C)=O)c(S(=O)(=O)c2ccccc2)c2nc3ccccc3nc21 | 113% (inactive)
Cc1ccc(Cc2cnc(NC(=O)/C=C/c3ccc(C)o3)s2)cc1 | 65.2% (inactive)
CCN(CC)CCOc1ccc(C(=O)/C=C\c2ccc(Cl)cc2Cl)cc1 | 24.2% (inactive)
O=C(/C=C/C12c3ccccc3C(c3ccccc31)C1C(=O)NC(=O)C12)c1ccco1 (centres undefined) | 103% (inactive)
CCOC(=O)C1=C(CC(O)c2ccc(OC)cc2OC)NC(=O)NC1c1ccccc1 (centres undefined) | 90.6% (inactive)
COc1ccc2c(c1)CC[C@@H]1[C@@H]2CC[C@]2(C)c3c(cc(C#N)c4c3sc3ccccc34)C[C@@H]12 | 92.7% (inactive)
COc1ccc(-c2cn(Cc3cc4ccccc4s3)nn2)cc1OCCN1CCCCC1 | 57.4% (inactive)
Cc1ncc(C(=O)Nc2ccc(CN3CCN(C)CC3)c(C(F)(F)F)c2)cc1C#Cc1cnc(N)c2ccc(C#N)cc12 | 34.1% (inactive)
Cc1sc2nc(NCCN)[nH]c(=O)c2c1C | 101% (inactive)
C#CCOc1cccc(Nc2ncnc3cc(NC(=O)CCl)ccc23)c1 | -67.2% (active)
COc1cc(-c2ccc(-c3ccc(C(=N)N)cc3)s2)cc(OC)c1OC | -19.6% (active)

tested on: KM12 colon; test: as above; conditions: 10 µM unless noted

SMILES | growth
COC(=O)c1c(C)nc(C)c2c1C(=O)C=C(NCc1ccccc1)C2=O | 83% (inactive)
COc1ccc2[nH]cc(-c3nonc3-c3c[nH]c4ccc(Br)cc34)c2c1 | 15.5% (inactive)
C=C(C)[C@@H]1CC[C@]2(COC3CCCCO3)CC[C@]3(C)[C@H](CC[C@@H]4[C@@]5(C)C=C(C=O)C(=O)C(C)(C)[C@@H]5CC[C@]43C)[C@@H]12 (some centres undefined) | -10.2% (active)
CCOc1ncc([N+](=O)[O-])c(OCC)n1 | 117% (inactive)
c1ccc(-c2c(-c3ccccc3)[n+](Cc3ccc4ccccc4c3)cn2Cc2ccc3ccccc3c2)cc1 | -80.2% (active)
Cn1cc(-c2csc(-c3cn(CCCN4CCOCC4)c4ccc(F)cc34)n2)c2cccnc21 | 34.3% (inactive)
Cc1cn(C)cn1 | 105% (inactive)
COC(=O)c1sccc1-c1cc(O)c(C(=O)Nc2ccccc2)s1 | 87% (inactive)
CCCCCc1ccc(S(=O)(=O)Nc2ccc3nc(N)oc3c2)cc1 | 64.1% (inactive)
COc1ccc2c(O)c(/C=C3\N=Nc4ncccc43)oc2c1C[C@@H]1CCNC[C@H]1F | -48.7% (active)
CCN(CC)CCCC(Cc1ccccc1)Nc1c2ccc(Cl)cc2nc2ccc(OC)cc12 (centres undefined) | 45.3% (inactive)
CNCC[C@H](Oc1cccc2ccccc12)c1cccs1 | 109% (inactive)
CCOC(=O)c1cnn(CC(C)O)c1NC(=O)NCc1cccc(F)c1 (centres undefined) | 106% (inactive)
N#Cc1ccc(/C=C/c2cn(-c3ccccc3)nc2-c2cccc([N+](=O)[O-])c2)cc1 | 65.7% (inactive)
O=C(/C=C/c1ccco1)Nc1ncc(Cc2cc(Cl)ccc2Cl)s1 | 10.4% (inactive)
CCOC(=O)c1nnn(Cc2cc(=O)oc3ccc(O)cc23)c1C | 102% (inactive)
CC1(C)CC[C@]23CC[C@]4(C)[C@H](CC[C@@H]5[C@@]6(C)C/C(=C/O)C(=O)C(C)(C)[C@@H]6CC[C@]54C)[C@H]2[C@H]1OC3 | 114% (inactive)
COC(=O)c1nc(-c2ccccc2)oc1S(=O)(=O)N1CCCC(C)C1 (centres undefined) | 97.7% (inactive)
Cc1ccc2c(/C=C/C(=O)c3cc(CN4CCOCC4)c(O)c4nc(C)ccc34)cc(CN3CCOCC3)c(O)c2n1 | -59.3% (active)
CCN1C(=O)N(CC)C2C1NN=c1s/c(=C\c3ccc(OC)cc3)c(=O)n12 (centres undefined) | 10.5% (inactive)

SMILES | growth
COc1ccc(C/C(C)=C(\c2ccc(Cl)cc2)c2ccc(OCCN3CCCC3)cc2)cc1 | 72.1% (inactive)
CCN(CC)CCOc1ccc(Nc2ncc3cc(-c4c(Cl)cccc4Cl)c(=O)n(CCOC)c3n2)cc1 | 15.9% (inactive)
O=C(O)c1cn(C2CC2)c2cc(N3CCN(C(=O)N4CCOCC4)CC3)c(F)cc2c1=O | 104% (inactive)
Clc1ccc(-c2nc(C(Cl)Cl)nc3cc(-c4ccccc4)nn23)cc1 | 3.35% (active)
c1cc(OCCN2CCCCCC2)ccc1CNc1ccc2nc(CCC3CCCCC3)[nH]c2c1 | 65.6% (inactive)
CN(C)CCCC1(c2ccc(F)cc2)OCc2cc(-c3csc4ccccc34)ccc21 (centres undefined) | -83.2% (active)
C(=C(\C1=NCCN1)n1ccc2ccccc21)/c1ccccc1 | 99.4% (inactive)
COc1ccc(C/C(C)=C(\c2ccc(Cl)cc2)c2ccc(OCCCN(C)C)cc2)cc1 | 68.6% (inactive)
Cc1ccc(S(=O)(=O)c2nc(-c3ccccc3)oc2SCC(N)=O)cc1 | 97.9% (inactive)
CCCCn1c(NC(C)=O)c(S(=O)(=O)c2ccccc2)c2nc3ccccc3nc21 | 103% (inactive)
Cc1ccc(Cc2cnc(NC(=O)/C=C/c3ccc(C)o3)s2)cc1 | 16.5% (inactive)
CCN(CC)CCOc1ccc(C(=O)/C=C\c2ccc(Cl)cc2Cl)cc1 | -43.2% (active)
O=C(/C=C/C12c3ccccc3C(c3ccccc31)C1C(=O)NC(=O)C12)c1ccco1 (centres undefined) | 12.9% (inactive)
CCOC(=O)C1=C(CC(O)c2ccc(OC)cc2OC)NC(=O)NC1c1ccccc1 (centres undefined) | 115% (inactive)
COc1ccc2c(c1)CC[C@@H]1[C@@H]2CC[C@]2(C)c3c(cc(C#N)c4c3sc3ccccc34)C[C@@H]12 | 109% (inactive)
COc1ccc(-c2cn(Cc3cc4ccccc4s3)nn2)cc1OCCN1CCCCC1 | 87% (inactive)
Cc1ncc(C(=O)Nc2ccc(CN3CCN(C)CC3)c(C(F)(F)F)c2)cc1C#Cc1cnc(N)c2ccc(C#N)cc12 | 3.87% (active)
Cc1sc2nc(NCCN)[nH]c(=O)c2c1C | 84.3% (inactive)
C#CCOc1cccc(Nc2ncnc3cc(NC(=O)CCl)ccc23)c1 | -69.5% (active)
COc1cc(-c2ccc(-c3ccc(C(=N)N)cc3)s2)cc(OC)c1OC | 23.4% (inactive)
